Drawing on PubChem BioAssay (NCATS), this text covers outcome, max response and Potency for 52 molecules.

The subject of experiment [1] is CRL-7250. Kind of experiment: Cytotoxic Profiling of Annotated Libraries Using Quantitative High-Throughput Screening (AID 1296008). Also: nearly all actives have a fitted effect of over 60% in size. Conditions: Five cell lines viability, CellTiter-Glo ATP luminescence, 48-72 h; max response: active compounds read low. An outline of the steps:
(§1)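 Cells exposed to compounds for 48 or 72 hr at 37 degrees Celsius. Viability read as ATP-coupled luminescence with CellTiter-Glo after 10 min at room temperature.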
(In general: Cellular ATP, detected with luciferase, serves as a proxy for viable cell number.)

In experiment [2] the test system is HEK293. The description is as above. The conditions noted are these: Five cell lines viability, CellTiter-Glo ATP luminescence, 48-72 h; max response: active compounds read low. An outline of the steps:
as §1

Molecules are shown by their SMILES. Records with an inconclusive call do not appear. Unmarked numbers belong to inactive results. Active and inactive are the calls of the source. Calls follow the shape of the dose curve; as a rule, active = well fitted inhibition curve with a large enough effect; inconclusive = small, poorly fitted or top-dose-only effect; inactive = flat fitted curve, though single readings scatter.
% is scaled to controls: 0 for no effect and ±100 for the full control effect; potency is read from the fitted curve at half-maximal effect.

Turning to `COC(=O)C1=C2Nc3ccccc3C23CCN2CCCC(C(C)O)(C1)C23` (centres undefined), the outcome in experiment [1] was inactive. In experiment [2], the max response was -3.43%.

Regarding `CC[C@H]1OC(=O)[C@](C)(F)C(=O)[C@H](C)[C@@H](O[C@@H]2O[C@H](C)C[C@H](N(C)C)[C@H]2O)[C@](C)(OC)C[C@@H](C)C(=O)[C@@H](C)[C@H]2N(CCCCn3cc(-c4cccc(N)c4)nn3)C(=O)O[C@]12C`, the max response in experiment [1] was -0.28%. Further, the Potency in experiment [2] was 1.46 µM (active).

`O=S(=O)(c1ccc(S(=O)(=O)n2cnc3ccccc32)cc1)N1CCCCCC1`: the max response in experiment [1] was -2.18%; in experiment [2], -10.3%.

In the case of `COC(=O)CC(O)C1OC(c2ccccc2)C(O)C1O` (centres undefined), the max response is -3.81% in experiment [1] and 2.88% in experiment [2].

For the molecule `C/C=C/c1cc(OC)c2c(c1)[C@@H](C)[C@@H](c1ccc(O)c(OC)c1)O2`, the max response in experiment [1] was -4.41%; in experiment [2], -109%.

For `O=C(N/N=C/c1ccc(O)c(O)c1)c1cc2ccccc2cc1O`, the max response in experiment [1] is -27.6%. The call in experiment [2] was inactive.

In the case of `Cc1[nH]c2ccccc2c1CCNC(=O)c1ccccc1F`, the results for the max response in experiment [1] and in experiment [2] were -5.45% and 2.26%, respectively.

Regarding `COC(=O)C1=COC(OC2OC(CO)C(O)C(O)C2O)C2C1C=CC2(O)CO` (centres undefined), the molecule was classed as inactive in experiment [1]. Further, the max response in experiment [2] was -11.3%.

In the case of `CC(=O)N[C@@H](C(=O)O[C@H]1CCC(C)(C)[C@@H]2CCC3=C(COC3=O)[C@@]12C)C(C)C`, the values for the max response in experiment [1] and in experiment [2] were -2.03% and 1.75%, respectively.

As to `CCCCNc1ncc2c(-c3ccc(CN4CCN(C)CC4)cc3)cn(C3CCC(O)CC3)c2n1` (centres undefined), the Potency in experiment [1] is 5.17 µM (active); in experiment [2], 7.31 µM (active).

On to `CC1=CC(=O)C(=C(C)C)CC2C1CCC2(C)O` (centres undefined), for which the max response in experiment [1] was -11.2%; in experiment [2], 4.65%.

In the case of `COc1ccc(CNC(=O)c2cc(-c3cncc(C)c3)ncc2-c2nccs2)nc1OC`, the outcome in experiment [1] was inactive. In addition, the max response in experiment [2] is -57.9%.

Regarding `COc1c2c(c(C)c3c1C(=O)OC3)O[C@@]1(C)CCC3(C(C)(C)O)OC(=O)CC[C@]3(C)[C@H]1C2` (some centres undefined), the max response in experiment [1] is -2.51%; in experiment [2] it was -0.697%.

Turning to `CC(C)(F)C[C@@H](N[C@@H](c1ccc(-c2ccc(S(C)(=O)=O)cc2)cc1)C(F)(F)F)C(=O)NC1(C#N)CC1`, the results for the max response in experiment [1] and in experiment [2] were 0.789% and -10.4%, respectively.

For `CC(C)CN(C[C@@H](O)[C@H](Cc1ccccc1)NC(=O)O[C@@H]1CO[C@H]2OCC[C@H]21)S(=O)(=O)c1ccc(N)cc1`, the max response is 4.36% in experiment [1] and -6.82% in experiment [2].

Consider `COc1ccc(C2(O)CCC(N3CC[C@@H](NC(=O)CNC(=O)c4cccc(C(F)(F)F)c4)C3)CC2)cn1` (some centres undefined), for which the max response in experiment [1] is -18%; in experiment [2] it was -19.1%.

With `CC1=CC(=O)CC(C)(C)[C@@]1(O)CC[C@@H](C)O[C@@H]1O[C@H](CO)[C@@H](O)[C@H](O)[C@H]1O`, the max response is 0.369% in experiment [1] and -2.25% in experiment [2].

Take `CC1C(OC(=O)c2ccccc2)C(O)C2C(C(=O)O)=COC(OC3OC(CO)C(O)C(O)C3O)C12` (centres undefined): the results for the max response in experiment [1] and in experiment [2] were 3.33% and -0.0764%, respectively.

With `CC1OC(OC2C(CO)OC(OCC3OC(OC(=O)C45CCC(C)(C)CC4C4=CCC6C7(C)CCC(OC8OC(CO)C(O)C(OC9OC(CO)C(O)C(O)C9O)C8O)C(C)(C)C7CCC6(C)C4(C)CC5)C(O)C(O)C3O)C(O)C2O)C(O)C(O)C1OC1OC(CO)C(O)C(O)C1O` (centres undefined), the max response is -0.747% in experiment [1] and -0.594% in experiment [2].

For the molecule `Cc1cccc(Oc2cnc(=O)[nH]c2)c1`, the molecule was called inactive in experiment [1]. In experiment [2], the max response was 2.27%.

For `O=C(/C=C/c1ccc(O)cc1)N[C@@H](Cc1ccc(O)cc1)C(=O)O`, the values for the max response in experiment [1] and in experiment [2] were -6.91% and -7.32%, respectively.

With `CC1=CC(=O)CC(C)(C)C1/C=C/C(C)O[C@@H]1O[C@H](CO)[C@@H](O)[C@H](O)[C@H]1O[C@@H]1OC[C@](O)(CO)[C@H]1O` (some centres undefined), the values for the max response in experiment [1] and in experiment [2] were -0.149% and 1.02%, respectively.

For `CC1=CC(=O)CC2C1(O)CCC(C)C21CC(c2ccoc2)OC1=O` (centres undefined), the max response in experiment [1] is -9.3%; in experiment [2] it was -14.1%.

`C[C@@H]1O[C@@H](O[C@@H]2CO[C@@H](O[C@H]3CC[C@@]4(C)C(CC[C@]5(C)C4CC=C4[C@@H]6CC(C)(C)CC[C@]6(C(=O)O[C@@H]6O[C@H](CO)[C@@H](O)[C@H](O)[C@H]6O)CC[C@]45C)[C@]3(C)CO)[C@H](O)[C@H]2O[C@@H]2O[C@H](CO)[C@@H](O)[C@H](O)[C@H]2O)[C@H](O)[C@H](O)[C@H]1O` (some centres undefined): the max response in experiment [1] is -2.09%; in experiment [2], 1.34%.

As to `C=CC1(C)C=C2C(=O)OC(=O)C3=C(CCCC3(C)C)C2(O)CC1` (centres undefined), the max response in experiment [1] is -0.556%; in experiment [2], -14.3%.

Regarding `Cc1nc2ccc(Oc3ccc(F)cc3)cc2c(=O)n1C[C@H]1CCCN(C(C)C)C1`, the results for the max response in experiment [1] and in experiment [2] were -2.55% and -15.9%, respectively.

Consider `CC1C=CC2CCCCC2C1CCC1CC(O)CC(=O)O1` (centres undefined), for which the max response in experiment [1] was -5.84%. Moreover, the molecule was classed as inactive in experiment [2].

As to `OC/C=C/c1ccc(O[C@@H]2O[C@H](CO)[C@@H](O)[C@H](O)[C@H]2O)cc1`, the values for the max response in experiment [1] and in experiment [2] were -14.7% and -1.19%, respectively.

As to `O=C(O[C@H]1[C@@H]2C[C@@H]3OC[C@](O)([C@@H]1Cl)[C@H]2C(O[C@@H]1O[C@H](CO)[C@@H](O)[C@H](O)[C@H]1O)O3)c1ccc(O)c(O)c1` (some centres undefined), the max response in experiment [1] was -7.93%; in experiment [2] it was -2.09%.

`C=C1C(O)C[C@@H]2C(C(=O)O)=CO[C@@H](O[C@@H]3O[C@H](CO)[C@@H](O)[C@H](O)[C@H]3OC(=O)c3ccc(O)cc3)[C@H]12` (some centres undefined): the max response in experiment [1] is -1.69%; in experiment [2], -0.967%.

With `OC1CCC(Nc2ncc3nc(Nc4c(F)cc(F)cc4F)n([C@H]4CCOC4)c3n2)CC1` (some centres undefined), the max response in experiment [1] was -2.71%. In addition, the molecule was classed as inactive in experiment [2].

On to `CC1CCC2(CO)C(C(=O)O)=CCCC2C1(C)CCc1ccoc1` (centres undefined), for which, in experiment [1], the outcome was inactive. In addition, the max response in experiment [2] is -3.01%.

In the case of `COc1cc2ncnc(Nc3cccc(Cl)c3F)c2cc1OC(=O)N1CCN(C)C[C@H]1C`, the max response in experiment [1] was -58.2%; in experiment [2], -115%.

Take `O=C(O)C(O[C@@H]1O[C@H](CO[C@@H]2O[C@H](CO)[C@@H](O)[C@H](O)[C@H]2O)[C@@H](O)[C@H](O)[C@H]1O)c1ccccc1` (some centres undefined): the max response is -5.65% in experiment [1] and -7.94% in experiment [2].

On to `CCOC(=O)C(CCc1ccccc1)NC(C)C(=O)N1C(=O)N(C)CC1C(=O)O` (centres undefined), for which the max response was 3.58% in experiment [1] and -4.81% in experiment [2].

On to `CC12CCC3c4ccc(O)cc4CCC3C1CC(OC1OC(C(=O)O)C(O)C(O)C1O)C2O` (centres undefined), for which the max response is -23.2% in experiment [1] and 4.04% in experiment [2].

Regarding `CC(=O)CC1CCC(C(C)C(=O)OCC(O)CO)O1` (centres undefined), the max response in experiment [1] is 2.08%; in experiment [2], -3.6%.

For the molecule `C=C(C)C1Cc2cc(C(=O)OC3OC(CO)C(O)C(O)C3O)ccc2O1` (centres undefined), the max response in experiment [1] was -9%; in experiment [2] it was -15%.

On to `CC/C=C/CC1=C(CCCCC(CCC(=O)O)OC(C)=O)CCC1=O` (centres undefined), for which the max response is -18.8% in experiment [1] and -16.2% in experiment [2].

As for `CC(C)=CCC[C@](C)(O[C@@H]1O[C@H](CO)[C@@H](O)[C@H](O)[C@H]1O)[C@H]1CC[C@]2(C)[C@@H]1[C@H](O)CC1[C@@]3(C)CC[C@H](O)C(C)(C)C3[C@@H](O[C@@H]3O[C@H](CO)[C@@H](O)[C@H](O)[C@H]3O)C[C@]12C` (some centres undefined), the max response is -0.753% in experiment [1] and -3.92% in experiment [2].

For `CC1(C)CC[C@]2(C(=O)O)CC[C@]3(C)C(=CCC4[C@@]5(C)CC[C@H](O[C@@H]6O[C@H](C(=O)O)[C@@H](O[C@@H]7OC[C@@H](O)[C@H](O)[C@H]7O)[C@H](O)[C@H]6O)C(C)(C)C5CC[C@]43C)C2C1O` (some centres undefined), the max response was 4.1% in experiment [1] and 2.41% in experiment [2].

For `COc1cccc2cc3c(c(O[C@@H]4O[C@H](CO[C@@H]5O[C@H](CO)[C@@H](O)[C@H](O)[C@H]5O)[C@@H](O)[C@H](O)[C@H]4O)c12)C(C)OC3=O` (some centres undefined), the max response in experiment [1] was -0.694%; in experiment [2], 2.15%.

As for `O=S(=O)(NCC1CC1)c1ccc(Nc2nccc(N3CCCc4cc(O)ccc43)n2)cc1`, the Potency in experiment [1] is 1.16 µM (active); in experiment [2], 1.64 µM (active).

In the case of `CON(C)C(=O)[C@H](O)[C@H](Cc1ccccc1)NC(=O)c1cc2cc(Cl)ccc2[nH]1`, the outcome in experiment [1] was inactive. Also, the max response in experiment [2] was -8.5%.

With `C/C=C(/COC(=O)/C(C)=C/C)C(=O)OC(CC)c1ccc(OC)c(OC)c1` (centres undefined), the max response is 3.89% in experiment [1] and 4.08% in experiment [2].

Take `C[C@@H]1O[C@@H](O[C@H]2[C@H](O)[C@@H](O)[C@H](OC[C@H]3O[C@@H](OC(=O)[C@]45CCC(C)(C)C[C@H]4C4=CCC6[C@@]7(C)CC[C@H](O[C@@H]8OC[C@H](O)[C@H](O[C@@H]9O[C@H](CO)[C@@H](O)[C@H](O)[C@H]9O)[C@H]8O)[C@@](C)(CO)C7CC[C@@]6(C)[C@]4(C)CC5)[C@H](O)[C@@H](O)[C@@H]3O)O[C@@H]2CO)[C@H](O)[C@H](O)[C@H]1O` (some centres undefined): the call in experiment [1] was inactive. Moreover, in experiment [2], the max response is -14.9%.

As for `CCCOC(c1cc2nccc(C(=O)O)c2[nH]1)c1ccccc1Cl` (centres undefined), the results for the max response in experiment [1] and in experiment [2] were -10.8% and -12.6%, respectively.

In the case of `O=C(CC(c1ccccc1)c1ccccc1)N1CCN(C(c2ccccc2)c2ccccc2)CC1`, the max response in experiment [1] is -24.4%. In experiment [2], the Potency is 20.6 µM (active).

In the case of `CO[C@H]1/C=C/[C@@](C)(O)/C=C/C(=O)O[C@H](C)[C@@H](C)CC/C=C/1C`, the max response in experiment [1] is -17.6%; in experiment [2] it was -82.6%.

For `CC(Nc1ncnc2nc[nH]c12)c1cc2cccc(Cl)c2c(=O)n1-c1ccccc1` (centres undefined), the max response in experiment [1] is -7.8%. The Potency in experiment [2] is 18.4 µM (active).

`O=C(O)/C=C/c1cc2c(cc1O[C@@H]1O[C@H](CO)[C@@H](O)[C@H](O)[C@H]1O)OCO2`: the max response is 4.22% in experiment [1] and 2.33% in experiment [2].

In the case of `CCOC(=O)c1sc(NC(=O)[C@H](C(C)C)n2c(=O)[nH]c3ccccc3c2=O)nc1C`, the call in experiment [1] was inactive. The max response in experiment [2] was -9.44%.
